“And” between values parts separate entries of the source, which are not always exact repeats. Equal values may be shown once. Compounds without any hit were thinned out: in the full panel of roughly 83,000, 20% have a hit.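 Treatment: one concentration, 48 hours, 96-well format. Scoring: percent growth, with anything below 10 considered active.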 The source made the active and inactive calls.
System: A498 renal
Test: NCI-60 one-dose screen, 48 h (100 = growth as untreated, 0 = no growth, -100 = all killed)
Conditions: 10 µM unless noted

| Compound | growth |
| --- | --- |
| COc1cc2c(c(OC)c1OC)-c1ccc(OC)c(=O)cc1[C@@H](NC(C)=O)CC2 | -0.067% (active) and 15.5% (inactive) |
| CCN(CC)CCCC(CNc1ccnc2cc(Cl)ccc12)c1ccc(Cl)cc1 (configuration not stated) | 42.3% (inactive) and -81.8% (active) |
| COc1ccc(/C(C#N)=C/c2ccccn2)cc1 | 93.2% (inactive) and 122% (inactive) |
| CCN(CC)C(=S)SSC(=S)N(CC)CC | 83.7% (inactive) and 111% (inactive) |
| Nc1ccc(N=Nc2ccc(S(=O)(=O)O)cc2)cc1S(=O)(=O)O | 102% (inactive) and 111% (inactive) |
| CCN(CC)CCOc1ccc2c(c1)C(=O)c1cc(OCCN(CC)CC)ccc1-2 | 73.9% (inactive) and 90.8% (inactive) |
| O=C1OC2(c3ccccc31)c1ccc(O)c(O)c1Oc1c2ccc(O)c1O | 114% (inactive) and 97.9% (inactive) |
| O=S(=O)(Nc1ccccc1)C1CCCCC1 | 104% (inactive) and 95.9% (inactive) |
| CCNC(=O)Nc1ccc(-c2nc3c(c(N4CCOC[C@@H]4C)n2)CCN(C2COC2)C3)cc1 | -24.1% (active) and -36.2% (active) |
| CC(C)Cc1ccc(C(C)C(=O)NCc2ccc(Cn3c(=O)sn(CCCCl)c3=O)cc2)cc1 (configuration not stated) | 87.8% (inactive) and 55.6% (inactive) |
| OCc1ccccn1 | 81.8% (inactive) |
| Nc1ncnc2c1ncn2C1CC(O)C(CO)O1 (configuration not stated) | 105% (inactive) and 98.5% (inactive) |
| Cc1ccc2nc3c(nc2c1)-c1cccc2cccc-3c12 | 83.1% (inactive) |
| O=[N+]([O-])c1ccc(/C=N\NC(=S)Nc2ccc(F)cc2)cc1 | 119% (inactive) |
| CCN(CC)C(=O)c1cccnc1 | 114% (inactive) |
| CN1CCN(CCC=C2c3ccccc3Sc3ccc(S(=O)(=O)N(C)C)cc32)CC1 | 73.5% (inactive) and 62.1% (inactive) |
| Oc1nc(NCCc2ccccc2)sc1/C=C1\C=Nc2ncccc21 | -21.3% (active) and -7.55% (active) |

| Compound | growth |
| --- | --- |
| c1ccc2cc(C[n+]3ccn(Cc4ccc5ccccc5n4)c3)ccc2c1 | 49.1% (inactive) and 61.6% (inactive) |
| COc1ccc(Cn2c(NCCN=C(N)N)nc(=O)n(Cc3ccc(F)cc3)c2=O)cc1 | 92.1% (inactive) and 97.1% (inactive) |
| O=C(N/N=C/c1cccc2ccccc12)C1CC1 | 102% (inactive) |
| CC(C)CNC(=O)c1ccccc1C(=O)NC1(C(=O)NCC(C)C)CCCC1 | 84.2% (inactive) and 123% (inactive) |
| Cn1c(=O)n(-c2ccc(C(C)(C)C#N)cc2)c2c3cc(-c4cnc5ccccc5c4)ccc3ncc21 | -46.3% (active) and -44.5% (active) |
| CN(C)c1ccc(C(Cc2ccc3ccccc3n2)Cc2ccc3ccccc3n2)cc1 | 33.7% (inactive) and 59.3% (inactive) |
| Cc1ccc(S(=O)(=O)Nc2ccc3cc([N+](=O)[O-])ccc3c2[N+](=O)[O-])cc1 | 69.1% (inactive) and 83% (inactive) |
| NS(=O)(=O)c1cc2c(cc1Cl)NC(C(Cl)Cl)NS2(=O)=O (configuration not stated) | 97.6% (inactive) and 96.2% (inactive) |
| Nc1ccccc1Nc1ccccc1 | 105% (inactive) |
| c1ccc2c(CC3=NCCN3)cccc2c1 | 90.3% (inactive) and 81.4% (inactive) |
| Clc1ccc(NC(Nc2ccc(Cl)cc2)C(Cl)(Cl)Cl)cc1 | 107% (inactive) and 101% (inactive) |
| CCOc1ccc2c(S(=O)(=O)O)cccc2c1[N+](=O)[O-] | 95% (inactive) and 116% (inactive) |
| Cn1cnc([N+](=O)[O-])c1Sc1ncnc2nc[nH]c12 | 87.7% (inactive) and 103% (inactive) |
| Nc1nc2ncc(CNc3ccc(C(=O)N[C@@H](CCc4nn[nH]n4)C(=O)O)cc3)nc2c(=O)[nH]1 | 105% (inactive) and 92.2% (inactive) |
| Oc1c(Cl)cc(Cl)cc1Sc1cc(Cl)cc(Cl)c1O | 54.4% (inactive) and 42.3% (inactive) and 69.5% (inactive) |
| O=S1(=O)CC(Br)C(Br)C1 (configuration not stated) | 112% (inactive) |
| CN(C)c1ccc2nc3ccc(N)cc3[n+](-c3ccccc3)c2c1 | 67.5% (inactive) and 41.8% (inactive) |

System: CCRF-CEM leukemia
Test: as above
Conditions: 10 µM unless noted

| Compound | growth |
| --- | --- |
| COc1cc2c(c(OC)c1OC)-c1ccc(OC)c(=O)cc1[C@@H](NC(C)=O)CC2 | 8.93% (active) and 21.5% (inactive) and 3.02% (active) |
| CCN(CC)CCCC(CNc1ccnc2cc(Cl)ccc12)c1ccc(Cl)cc1 (configuration not stated) | -17.5% (active) and -46.6% (active) |
| N#CCCOc1ccccc1 | 95.7% (inactive) |
| COc1ccc(/C(C#N)=C/c2ccccn2)cc1 | 93% (inactive) and 102% (inactive) |
| CCN(CC)C(=S)SSC(=S)N(CC)CC | 16.9% (inactive) and 102% (inactive) |
| Nc1ccc(N=Nc2ccc(S(=O)(=O)O)cc2)cc1S(=O)(=O)O | 83.6% (inactive) and 46.6% (inactive) |
| CCN(CC)CCOc1ccc2c(c1)C(=O)c1cc(OCCN(CC)CC)ccc1-2 | 55.1% (inactive) |
| CCNC(=O)Nc1ccc(-c2nc3c(c(N4CCOC[C@@H]4C)n2)CCN(C2COC2)C3)cc1 | 52.8% (inactive) and 12.2% (inactive) |
| CC(C)Cc1ccc(C(C)C(=O)NCc2ccc(Cn3c(=O)sn(CCCCl)c3=O)cc2)cc1 (configuration not stated) | 53.4% (inactive) and 3.84% (active) |
| OCc1ccccn1 | 103% (inactive) |
| Nc1ncnc2c1ncn2C1CC(O)C(CO)O1 (configuration not stated) | 114% (inactive) and 99.2% (inactive) |
| CCCCCCCCCCCCCCCc1cc(O)ccc1N | 5.23% (active) and -6.89% (active) |
| Cc1ccc2nc3c(nc2c1)-c1cccc2cccc-3c12 | 85.7% (inactive) |
| O=[N+]([O-])c1ccc(/C=N\NC(=S)Nc2ccc(F)cc2)cc1 | 99.4% (inactive) and -3.91% (active) |
| CCN(CC)C(=O)c1cccnc1 | 97.4% (inactive) |
| CN1CCN(CCC=C2c3ccccc3Sc3ccc(S(=O)(=O)N(C)C)cc32)CC1 | 54.2% (inactive) and 31.6% (inactive) |
| Oc1nc(NCCc2ccccc2)sc1/C=C1\C=Nc2ncccc21 | 5.53% (active) and 9.93% (active) |

| Compound | growth |
| --- | --- |
| COc1cc2nc(N3CCN(C(=O)C4COc5ccccc5O4)CC3)nc(N)c2cc1OC (configuration not stated) | 74.9% (inactive) and 89.6% (inactive) and 97.8% (inactive) |
| c1ccc2cc(C[n+]3ccn(Cc4ccc5ccccc5n4)c3)ccc2c1 | 10.8% (inactive) and 40.5% (inactive) |
| COc1ccc(Cn2c(NCCN=C(N)N)nc(=O)n(Cc3ccc(F)cc3)c2=O)cc1 | 93.1% (inactive) and 87.4% (inactive) |
| CC(C)CNC(=O)c1ccccc1C(=O)NC1(C(=O)NCC(C)C)CCCC1 | 88.4% (inactive) and 104% (inactive) |
| Cn1c(=O)n(-c2ccc(C(C)(C)C#N)cc2)c2c3cc(-c4cnc5ccccc5c4)ccc3ncc21 | 10.1% (inactive) |
| CN(C)c1ccc(C(Cc2ccc3ccccc3n2)Cc2ccc3ccccc3n2)cc1 | 41.7% (inactive) and 67.4% (inactive) |
| Cc1ccc(S(=O)(=O)Nc2ccc3cc([N+](=O)[O-])ccc3c2[N+](=O)[O-])cc1 | 79.1% (inactive) and 39.4% (inactive) |
| Nc1ccccc1Nc1ccccc1 | 31.8% (inactive) and 25.3% (inactive) |
| Clc1ccc(NC(Nc2ccc(Cl)cc2)C(Cl)(Cl)Cl)cc1 | 95% (inactive) |
| CCOc1ccc2c(S(=O)(=O)O)cccc2c1[N+](=O)[O-] | 90.6% (inactive) and 107% (inactive) |
| CCN(CC)CCCC(C)N(Cc1ccccc1)CC(O)c1ccc(Cl)cc1 (configuration not stated) | 103% (inactive) and 120% (inactive) |
| Cn1cnc([N+](=O)[O-])c1Sc1ncnc2nc[nH]c12 | 48% (inactive) and 42.6% (inactive) |
| Nc1nc2ncc(CNc3ccc(C(=O)N[C@@H](CCc4nn[nH]n4)C(=O)O)cc3)nc2c(=O)[nH]1 | 108% (inactive) and 94.5% (inactive) |
| Oc1c(Cl)cc(Cl)cc1Sc1cc(Cl)cc(Cl)c1O | 23.1% (inactive) and 9.78% (active) and 61.2% (inactive) |
| O=S1(=O)CC(Br)C(Br)C1 (configuration not stated) | 33.7% (inactive) |
| CN(C)c1ccc2nc3ccc(N)cc3[n+](-c3ccccc3)c2c1 | 24.6% (inactive) and 13.7% (inactive) |

Source: PubChem BioAssay (NCI)
